Laboratory results: paper PMC4336329 (PLoS ONE, 2015)
In all, about 310,000 compounds went through this assay and about 2,200 (0.71%) showed an effect of 50% or more. Effects have a minus sign here. This is one part of a sample in which strong results are shown more often than they occur.

target: human ether-à-go-go-related gene (hERG) potassium channel (human, UniProt Q12809); experiment: primary screen, population patch clamp on CHO cells stably expressing hERG; higher = less effect of the substance
Experimental: Briefly, Chinese hamster ovary (CHO) cells stably expressing the hERG channel were dislodged from tissue culture flasks and dispensed into PPC plates. […] During the recording, background leak currents were estimated by a 100 ms step to -80 mV from an initial holding potential of -70 mV and subtracted from the subsequent current measurement. The campaign was conducted in two phases using slight differences in recording protocol. In the first phase, the initial voltage pulse used a 100 ms step to -30 mV from a holding potential of -70 mV, a 2 s conditioning step to +25 mV, and a 2 s test step to -30 mV. During the second phase of the screen, the potential during the conditioning step was raised to +45 mV. In both phases of the campaign, a secondary voltage pulse was applied using the same parameters as the second phase initial pulse. The initial and secondary pulses were applied in the absence of compound, and upon application of 1 μM and 10 μM test concentrations. Small molecule effects on hERG current density were quantified by […].

Chain of human ether-à-go-go-related gene (hERG) potassium channel (Q12809 whole entry, looked up): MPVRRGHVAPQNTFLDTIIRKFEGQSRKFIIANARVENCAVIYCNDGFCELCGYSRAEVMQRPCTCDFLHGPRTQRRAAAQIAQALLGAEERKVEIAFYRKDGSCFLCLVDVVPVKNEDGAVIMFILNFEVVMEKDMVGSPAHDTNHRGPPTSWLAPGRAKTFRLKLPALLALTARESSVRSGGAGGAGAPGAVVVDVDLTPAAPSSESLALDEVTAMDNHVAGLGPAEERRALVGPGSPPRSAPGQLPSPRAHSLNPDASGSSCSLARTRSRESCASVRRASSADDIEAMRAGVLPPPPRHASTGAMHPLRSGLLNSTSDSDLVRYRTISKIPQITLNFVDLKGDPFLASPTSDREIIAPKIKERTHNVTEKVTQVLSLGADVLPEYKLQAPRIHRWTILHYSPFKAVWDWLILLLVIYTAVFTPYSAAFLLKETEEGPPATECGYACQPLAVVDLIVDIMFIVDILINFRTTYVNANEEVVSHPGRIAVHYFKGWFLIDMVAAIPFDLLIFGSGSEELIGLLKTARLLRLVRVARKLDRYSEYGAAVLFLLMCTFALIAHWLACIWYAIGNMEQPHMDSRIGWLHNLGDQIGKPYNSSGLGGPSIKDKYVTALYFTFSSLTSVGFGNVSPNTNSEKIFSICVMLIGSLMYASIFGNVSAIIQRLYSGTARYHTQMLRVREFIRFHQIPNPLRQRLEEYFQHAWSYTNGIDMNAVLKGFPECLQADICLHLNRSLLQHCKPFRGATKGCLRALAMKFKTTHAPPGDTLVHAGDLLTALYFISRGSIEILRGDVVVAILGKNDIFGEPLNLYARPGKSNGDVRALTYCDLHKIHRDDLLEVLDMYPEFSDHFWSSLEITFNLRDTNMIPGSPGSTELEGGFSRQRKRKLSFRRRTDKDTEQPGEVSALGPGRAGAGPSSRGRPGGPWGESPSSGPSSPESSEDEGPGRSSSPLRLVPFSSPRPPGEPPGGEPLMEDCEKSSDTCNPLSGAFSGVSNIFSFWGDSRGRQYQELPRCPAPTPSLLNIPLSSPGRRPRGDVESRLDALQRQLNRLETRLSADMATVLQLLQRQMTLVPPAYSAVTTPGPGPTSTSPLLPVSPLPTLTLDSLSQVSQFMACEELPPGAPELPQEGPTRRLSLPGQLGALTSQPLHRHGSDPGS

Structure (SMILES)	hERG current change (%, negative = inhibition) at 1uM [%]
Cc1ccc(CN2CCN(Cc3ccncc3)CC2CCO)o1 (stereo not shown)	-1.98
COc1cc(C(=O)N[C@@H](C)C(=O)N2CCC3(CC2)NCCc2[nH]cnc23)cc(OC)c1OC	15.3
c1ccc(CN2CCC(Nc3ncnc4sccc34)CC2)cc1	-31.2
O=C(CNC(=O)c1ccccc1O)N/N=C/c1ccccn1	4.2
COc1ccc(CCNC(=O)c2cc3c(=O)n4ccccc4nc3n(CCCN3CCOCC3)c2=N)cc1OC	-39.4
COc1ccc(NC(=S)Nc2ccc(OC)cc2OC)c(OC)c1	17.8
Cc1ccc(OCC(=O)Nc2ccc3c(c2)nc(CCN2CCN(C)CC2)n3C)cc1	-5.14
CSc1nc(NCc2ccccc2)c2c3c(sc2n1)CN(C)CC3	-64.2
O=C(O)C(=O)O.OCc1ccccc1OCCCN1CCC(Cc2ccccc2)CC1	-65.9
CC1CN(S(=O)(=O)c2ccc(C(=O)NCCCn3ccnc3)cc2)CC(C)O1 (stereo not shown)	11.7
CC1C=CCC2C(=O)N(c3ccccc3OC(=O)c3cccs3)C(=O)C12 (stereo not shown)	9.04
CCN(C(=O)c1cc2c(=O)n3cccc(C)c3nc2n1CCCOC)C1CCCCC1	4.12
Cc1ccc(C(=O)CN2C(=O)NC3(CCOc4ccccc43)C2=O)s1 (stereo not shown)	2.46
O=P1(Nn2cnnc2)C=C(c2ccccc2)OC(c2ccccc2)=C1	-9.39
CN(C)c1ccc(C2CC(=O)C=C(Nc3ccccc3N)C2)cc1 (stereo not shown)	13.8
CCCCNc1ncnc2sc3c(c12)CCN(CCC)C3	-80.9
COc1cccc(N2CCc3c(C)nc4ccc(Cl)cc4c32)c1	-48.5
Cc1ccccc1NC(=O)C1CCCN1C(=O)NC1CCCCC1 (stereo not shown)	17.4
O=C(NCC(=O)N1CCN(c2cccc(Cl)c2)CC1)c1ccc(Br)o1	-57.5
CC(Sc1nc(-c2ccccc2)cc(C(F)(F)F)n1)C(=O)NCc1ccco1 (stereo not shown)	4.96
CCc1ccc(NC(=O)CCn2nc(C)c(S(=O)(=O)N3CCCCC3)c2C)cc1	4.67
Cn1c(=O)c(C(=O)CN2CCCCC2)c(N)n(Cc2ccccc2)c1=O	6.17

Structure (SMILES)	hERG current change (%, negative = inhibition) at 1uM [%]
COc1ccc(CCNC(=O)C(=O)Nc2ccc3c(c2)OCCO3)cc1OC	14.4
Cc1ccccc1NC(=O)c1cccc2c1C(=O)N(C1CCCCC1)C2	15
CCN(CC(=O)NCc1ccc(F)cc1)C(=O)CN1CCN(c2ccccc2OC)CC1	-44.4
C/C(=N/NC(=O)c1ccc(Br)o1)c1cccc(NC(=O)c2ccc(C)o2)c1	-58
O=[N+]([O-])c1ccccc1/C=C\C=N\N1CCN(c2ccccc2)CC1	-7.95
COc1ccc(C2CC(=O)C(C=NCCN3CCN(C(=S)Nc4ccccc4)CC3)=C(O)C2)cc1OC (stereo not shown)	1.75
O=C1CC(N2CCC(n3c(=O)[nH]c4ccccc43)CC2)C(=O)N1c1ccc(F)cc1 (stereo not shown)	7.15
Nc1nccnc1C(=O)N/N=C/c1ccco1	13.2
COc1ccccc1C(=O)NC(=O)CSc1nncn1C	18.2
CSCCC1NC(=O)N(CC(=O)Nc2cc(C)on2)C1=O (stereo not shown)	9.03
CC(C)Oc1cccc(C(=O)C2CCCN(Cc3ccc(Oc4ncccn4)cc3)C2)c1 (stereo not shown)	-7.28
COc1ccc2c3c(c(=O)oc2c1OCC(=O)O)CCCC3	23.8
COc1ccc(N2CCN(C(=O)c3ccc(C)c(NC(=O)c4ccco4)c3)CC2)cc1	-53.7
CCOC(=O)O[C@]1(C(=O)COC(=O)CC)CC[C@H]2[C@@H]3CCC4=CC(=O)C=C[C@]4(C)[C@H]3[C@@H](O)C[C@@]21C	8.4
CCC(=O)c1ccc(OCC(O)CNCCc2ccc(Cl)cc2)cc1 (stereo not shown)	-69.9
CCOc1ccc(N2C(=O)CC(n3nc(C)cc3C)C2=O)cc1 (stereo not shown)	3.53
Cn1c(SCCCC(=O)c2ccc(F)cc2)nnc1-c1ccncc1	-38.5
COc1ccc(/C=N/NC(=O)c2ccc(Br)cc2)cc1CN1CCOCC1	-23.8
CC1CC(C)CN(c2cc(=O)n(Cc3ccc(F)cc3)c(=O)[nH]2)C1 (stereo not shown)	17.9
COc1ccc(CN2CCC(n3nccc3NC(=O)CCCc3ccccc3)CC2)cc1C	-67.3
O=C(c1cccs1)N1CCCC(N2CCN(c3ccc(F)cc3)CC2)C1 (stereo not shown)	-52.1
